In all, about 1,300 compounds went through this assay and about 330 (25%) were called active. These entries were drawn from the full list. Entries with a potency or affinity are not part of this list. A number with no mark means an inactive call. No rule for the calls is given here.
assay: MALME3 melanoma cell viability loss, dose response, orthogonal assay for MITF inhibitor project, CellTiter-Glo, cherry-picked (AID 493191); conditions: CellTiter-Glo luminescence, 24 h; series mostly up to 35 µM; activity change, negative = inhibition: at the top concentration

Going from Nc1c2c(=O)oc(-c3ccccc3)cc2nn1-c1ccccc1 to Cc1cc(C(=O)CN2C(=O)c3ccccc3S2(=O)=O)c(C)n1-c1ccccc1, the “activity change, negative = inhibition” value falls from -0.126% to -2.78%.

First: COc1cccc(C(=O)N/N=C(/c2ccccc2)c2ccccn2)c1
Second: CCOc1ccc(OCc2ccc(C(=O)N/N=C(\C)c3ccccn3)cc2)cc1
The “activity change, negative = inhibition” value of the first is higher: -23.3% for the first, -39.2% for the second.

Compared with COc1cc(C(=O)Oc2c(CN3CCOCC3)cc(Cl)c3cccnc23)cc(OC)c1OC, COc1cc(CN2CCC(Cc3ccccc3)CC2)cc(OC)c1OC is higher in “activity change, negative = inhibition” value: -44.2% for the first, 7.73% for the second.

First: O=c1nc(N/N=C/c2ccccn2)cn[nH]1
Second: N/C(=N\OC(=O)c1ccccc1Cl)c1ccccn1
The “activity change, negative = inhibition” value of the first is higher: -15.8% for the first, -32.8% for the second.

Going from CC(C)c1ccc(CNc2ncccn2)cc1 to CC(C)c1ccc(/C=N/Nc2ccc(C(=O)O)cc2)cc1, the “activity change, negative = inhibition” value rises from -7.32% to 5.55%.

Going from CCCCN1CCc2c1nc1ccc(Br)cc1c2N to CCOC(=O)N1CCN(C(=O)c2ccc(Cn3c(=S)[nH]c4ccc(Br)cc4c3=O)cc2)CC1, the “activity change, negative = inhibition” value rises from -43% to -20.7%.

First: CCCOc1ccc(-c2c(=O)n(O)c3ccccc3[n+]2[O-])cc1
Second: CCCOc1ccc(C(=O)C(CN2CCCC2)c2ccccc2)cc1 (stereo unspecified)
The “activity change, negative = inhibition” value of the first is higher: -6.65% for the first, -37.2% for the second.

Compared with BrC(=C\c1ccccc1)/C=N/n1cnnc1, CN1C/C(=C/c2cccnc2)C(=O)/C(=C/c2cccnc2)C1 is higher in “activity change, negative = inhibition” value: -26.2% for the first, 11% for the second.

Compared with Cc1ccc(C#CC[N+]2(CC#Cc3ccc(C)cc3)CCCCC2)cc1, Cc1ccc(C(=O)C[n+]2cc(-c3ccc(C)cc3)n3c2CCCCC3)cc1 is lower in “activity change, negative = inhibition” value: -38.5% for the first, -45% for the second.

First: CC(C)N1C/C(=C/c2cccnc2)C(=O)/C(=C/c2cccnc2)C1
Second: Cc1cc(O)ccc1Nc1nc(-c2cccnc2)cs1
The “activity change, negative = inhibition” value of the first is lower: -31.7% for the first, 3.74% for the second.

Going from Cc1cccc(OCc2nc3ccccc3n2C)c1 to Cc1nc(NCCOc2ccccc2)sc1C(=O)Nc1ccccc1, the “activity change, negative = inhibition” value falls from 1.51% to -14.8%.

Going from O=S(=O)(c1ccc(F)cc1)c1snnc1-c1ccccc1 to Clc1c(-c2ccccc2)nc2ccccn12, the “activity change, negative = inhibition” value rises from -12.4% to 4.22%.

Compared with O=C(CSc1ccc(Cl)cc1)NC1CCCC1, O=C(/C=C/c1ccccc1Cl)NC1CCCCC1 is higher in “activity change, negative = inhibition” value: -1.8% for the first, 8.1% for the second.

First: O=C(CCCN1C(=O)S/C(=C\c2ccccc2)C1=O)NNC(=O)c1ccccc1O
Second: O=C1c2ccccc2C(=O)N1CCSc1ccccc1
The “activity change, negative = inhibition” value of the first is lower: -9.65% for the first, 0.331% for the second.

Compared with Cc1ccc(C(=O)c2no[n+]([O-])c2C(=O)c2ccc(C)cc2)cc1, C=CC[n+]1c(-c2ccc(C)cc2)csc1Nc1ccc(NC(C)=O)cc1 is higher in “activity change, negative = inhibition” value: -26.9% for the first, 3.35% for the second.

Compared with CN(C)c1ccc(/C=N\NC(=O)c2cccc3cc[nH]c23)cc1, COc1ccc(NC(=O)c2cc3ccccc3[nH]2)cc1 is higher in “activity change, negative = inhibition” value: 1.73% for the first, 3.96% for the second.

First: CCC(=O)N1CCN(c2ccc(Cl)cc2NC(=O)c2ccc([N+](=O)[O-])o2)CC1
Second: CC(=O)c1ccc(S(=O)(=O)N2CCN(C(=O)/C=C/c3ccc4ccccc4n3)CC2)cc1
The “activity change, negative = inhibition” value of the first is lower: -43.4% for the first, -3.46% for the second.

First: Cn1c(/C(C#N)=C/c2ccc(-c3ccc(S(N)(=O)=O)cc3)o2)nc2ccccc21
Second: CS(=O)(=O)c1ccc2nc(NC(=O)c3ccccc3Br)sc2c1
The “activity change, negative = inhibition” value of the first is lower: -11.6% for the first, 13.2% for the second.

First: Cc1cc(N2CCOCC2)n2ncc(-c3ccccc3Cl)c2n1
Second: O=C(c1ccc(F)cc1)C(CN1CCOCC1)c1ccccc1 (stereo unspecified)
The “activity change, negative = inhibition” value of the first is higher: -2.42% for the first, -21.3% for the second.

Compared with C#Cc1cccc(NC(=O)CSc2nnc(-c3ccc(C(F)(F)F)cn3)o2)c1, Fc1cccc(Cl)c1CSc1nnc(-c2ccncc2)o1 is higher in “activity change, negative = inhibition” value: 7.2% for the first, 7.71% for the second.

Compared with CCCN(CC(=O)Nc1ccccc1C)C(=O)CCl, Cc1c(C#N)c(NC(=O)CCl)n(Cc2ccccc2)c1C is lower in “activity change, negative = inhibition” value: -20.5% for the first, -33.6% for the second.

Compared with Cc1ccc(CC(=O)Nc2ccc(Cl)cn2)cc1, Cc1ccc(OCC(=O)Nc2ccccc2F)cc1 is lower in “activity change, negative = inhibition” value: 7.43% for the first, 2.26% for the second.

First: Cc1ccc2c(c1)Oc1ccc(NC(=O)CCl)cc1C(=O)N2
Second: CCOC(=O)c1ccc(NC(=O)Cc2cccs2)cc1
The “activity change, negative = inhibition” value of the first is lower: -38.9% for the first, -16.7% for the second.

Compared with COc1ccc(S(=O)NC2CCCCC2)c(OC)c1C (stereo unspecified), CCOc1ccc(N/C=C/C(=O)c2ccc(OC)c(OC)c2)cc1 is lower in “activity change, negative = inhibition” value: -5.41% for the first, -6.29% for the second.

Compared with COc1ccc2cc3cc(C(=O)NCCc4ccc(OC)c(OC)c4)oc3nc2c1, COc1ccc(C)cc1Nc1nc(N)c2cc(OC)c(OC)cc2n1 is higher in “activity change, negative = inhibition” value: -18.4% for the first, 10.8% for the second.

Compared with CCOC(=O)C1CCCN(C(=O)C2CCN(S(=O)(=O)CC)CC2)C1 (stereo unspecified), CC1CC(C)C[N+](=C2C=C(N3CCCC3)CC(C)(C)C2)C1 (stereo unspecified) is lower in “activity change, negative = inhibition” value: 1.71% for the first, -24.1% for the second.

Compared with CCc1ccc(Nc2nc(C)cc(C)n2)cc1, CCN(C(=O)c1ccco1)c1nc(-c2ccc(OC)cc2)cs1 is higher in “activity change, negative = inhibition” value: -3.27% for the first, 1.88% for the second.

Going from CCOC(=O)c1ccc(NC(=O)CC2SCCNC2=O)cc1 (stereo unspecified) to CCOC(=O)c1c(C)[nH]c(C)c1C(=O)COC(=O)c1ccc([N+](=O)[O-])s1, the “activity change, negative = inhibition” value falls from -0.676% to -39.1%.

First: COc1ccccc1-c1nnc(-c2ccc(C)cc2)o1
Second: CCN1c2ccccc2NC2C1C(C(C)=O)C(=O)N2c1ccc(Cl)cc1 (stereo unspecified)
The “activity change, negative = inhibition” value of the first is higher: -5.25% for the first, -8.47% for the second.

First: COCCNC(=O)c1cc2sc3ccccc3c2s1
Second: CC(=O)N/C(N)=N/c1nc(=O)c2ccccc2s1
The “activity change, negative = inhibition” value of the first is higher: 8.29% for the first, 1.17% for the second.

First: O=C(N/N=C/c1cc(Cl)ccc1O)c1ccncc1
Second: N/C(=N\OC(=O)c1ccncc1)c1cccc([N+](=O)[O-])c1
The “activity change, negative = inhibition” value of the first is lower: -30.2% for the first, 2.54% for the second.

First: COc1cc2nc(SCC(=O)NCc3ccco3)n(Cc3ccc(Cl)cc3)c(=O)c2cc1OC
Second: CC(C)(CO)NC(=O)c1ccc2nc(Cc3cccc(Cl)c3)oc2c1
The “activity change, negative = inhibition” value of the first is lower: -14.3% for the first, -0.565% for the second.

Going from CCCCCCN1C=CC(=C2C(=O)c3ccccc3C2=O)C=C1 to CCOC(=O)c1sc(-c2ccccc2)cc1N, the “activity change, negative = inhibition” value falls from -26.2% to -45.5%.

Compared with CC1CCN(Cc2nc(-c3ccc(Cl)cc3)no2)CC1, CCOc1ccc(-n2c(-c3ccc(Br)cc3)c[n+]3c2CCCCC3)cc1 is lower in “activity change, negative = inhibition” value: 3.04% for the first, -27.9% for the second.

Going from Cc1ccc(C(=O)NC2=NCCS2)cc1Cl to NC(=O)c1c(NC(=O)c2cccnc2)sc2c1CCCCC2, the “activity change, negative = inhibition” value rises from -3.46% to 4.25%.

Compared with CCOc1ccc2nc(NC(=O)Cc3cccs3)sc2c1, CC(C)CC(=O)NC(c1cccs1)c1ccc2cccnc2c1O (stereo unspecified) is lower in “activity change, negative = inhibition” value: 3.36% for the first, -25.5% for the second.

Going from Cc1nn(C)cc1/C=C/C(=O)c1cccs1 to COc1cccc(NC(=O)Nc2cccc(C(=O)O)c2)c1, the “activity change, negative = inhibition” value falls from 11% to -7.18%.

Going from COc1cc(OC)cc(C(=O)Nc2ccc3c(c2)OCCO3)c1 to COc1cc2c(cc1O)C(SC)=NC(C)(C)C2, the “activity change, negative = inhibition” value rises from -37.2% to -2.97%.

Source: PubChem BioAssay AID493191 (Broad Institute, 2011)
